Experimental data: PubChem BioAssay (NCATS)
Results filed as inconclusive are left out. Values without a mark were called inactive. Active and inactive are the calls of the source. Calls follow the shape of the dose curve; as a rule, active = well fitted inhibition curve with a large enough effect; inconclusive = small, poorly fitted or top-dose-only effect; inactive = flat fitted curve, though single readings scatter.

Tested on: HEK293
Experiment: Cytotoxic Profiling of Annotated Libraries Using Quantitative High-Throughput Screening (AID 1296008); also: nearly all actives have a fitted effect of over 60% in size
Conditions: Five cell lines viability, CellTiter-Glo ATP luminescence, 48-72 h; max response: stronger effect = lower value
Method in brief: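 Cells exposed to compounds for 48 or 72 hr at 37 degrees Celsius. Viability read as ATP-coupled luminescence with CellTiter-Glo after 10 min at room temperature.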
% is scaled to controls: 0 for no effect and ±100 for the full control effect; potency is read from the fitted curve at half-maximal effect.

| SMILES | max response | outcome | Potency |
| --- | --- | --- | --- |
| C[C@@H]1O[C@@H](O[C@@H]2[C@@H](O[C@@H]3O[C@@H](C)[C@H](O[C@@H]4OC[C@H](O)[C@H](O[C@@H]5OC[C@@H](O)[C@H](O)[C@H]5O)[C@H]4O)[C@@H](O[C@@H]4OC[C@](O)(CO)[C@H]4O)[C@H]3O)[C@H](OC(=O)[C@]34CCC(C)(C)C[C@H]3C3=CCC5[C@@]6(C)C[C@H](O)[C@H](O[C@@H]7O[C@H](CO[C@@H]8OC[C@H](O)[C@H](O)[C@H]8O)[C@@H](O)[C@H](O)[C@H]7O)C(C)(C)C6CC[C@@]5(C)[C@]3(C)C[C@H]4O)OC[C@H]2O)[C@H](O)[C@H](O)[C@H]1O (some centres not stated) | 0.0429% |  |  |
| CC(C)=CCC/C(C)=C/CO[C@@H]1O[C@H](CO)[C@@H](OC(=O)/C=C/c2ccc(O)cc2)[C@H](O[C@@H]2O[C@@H](C)[C@H](O)[C@@H](O)[C@H]2O)[C@H]1O | 1.83% |  |  |
| OC1CCC(Nc2ncc3nc(Nc4c(F)cc(F)cc4F)n([C@H]4CCOC4)c3n2)CC1 (some centres not stated) |  | inactive |  |
| CNC(=O)c1ccccc1Nc1nc(Nc2ccc(N3CCNCC3)cc2)ncc1Cl |  |  | 65.1 nM (active) |
| C[C@@H]1O[C@@H](O[C@H]2[C@@H](OC(=O)[C@]34CCC(C)(C)CC3C3=CCC5[C@@]6(C)C[C@H](O)[C@H](O[C@@H]7O[C@H](C(=O)O)[C@@H](O)[C@H](O)[C@H]7O)[C@@](C)(C(=O)O)C6CC[C@@]5(C)[C@]3(C)CC4)OC[C@H](O)[C@@H]2O)[C@H](O)[C@H](O)[C@H]1O[C@@H]1OC[C@@H](O)[C@H](O)[C@H]1O (some centres not stated) | -1.89% |  |  |
| C=C(C(=O)O)[C@H]1C[C@]2(C)[C@@H](O)CC[C@]23O[C@H]1C[C@@H]3C | -6.98% |  |  |
| CC1OC(OC2C(C)OC(OC3C(OC(=O)C45CCC(C)(C)CC4C4=CCC6C7(C)CCC(OC8OC(C(=O)O)C(O)C(O)C8OC8OC(CO)C(O)C(OC9OC(C)C(O)C(O)C9O)C8O)C(C)(CO)C7CCC6(C)C4(C)CC5)OC(CO)C(O)C3O)C(O)C2O)C(O)C(O)C1O (configuration not stated) | 1.99% |  |  |
